Common to all, as to assay: NCI-60 one-dose screen, 48 h (100 = growth as untreated, 0 = no growth, -100 = all killed)
Settings in all cases: 10 µM

For test [1], the system named is SR leukemia.
In test [2] the test system is RPMI-8226 leukemia.
Test [3] deals with OVCAR-8 ovarian.
The subject of test [4] is OVCAR-5 ovarian.
In test [5] the test system is OVCAR-4 ovarian.
Test [6] has as its system SK-OV-3 ovarian.
Test [7] relates to IGROV1 ovarian.
Test [8] deals with OVCAR-3 ovarian.
Test [9] deals with HS 578T breast.
Test [10] deals with NCI/ADR-RES ovarian.

Compounds without any hit were thinned out: in the full panel of roughly 83,000, 20% have a hit.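 Values shown are percent growth following 48 h exposure of cells in 96-well plates to a single concentration of compound; below 10 was considered active.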 Values without a mark were called inactive. Active and inactive are the calls of the source.

Turning to `O=c1cc(-c2ccccc2)oc2cc(OCCCCNCc3ccccc3)cc(O)c12`, the growth is -29.7% (active) in [1]; -22.6% (active) in [2]; 52.6% in test [3]; 92.1% in test [4]; 34.7% in test [5]; 61.1% in test [6]. The growth in test [7] was 63.8%; in [8] it was 64.3%; in [9] it was 39.6%; in test [10] it was -68.4% (active).

Consider `CN(C)c1ccc(/C=C/c2nc3ccccc3c(=O)n2CC(=O)Nc2ccc(Cl)cc2)cc1`, for which the growth was 81.2% in test [1]; 88.1% in [2]; 2.8% (active) in test [3]; 75.4% in test [4]; 7.27% (active) in test [5]; 84.8% in [6]. Also, the growth in [7] was 88.3%; in test [8], 42.2%; in test [9] it was 17.1%; in test [10], 22.4%.

For the compound `COc1ccc2[nH]cc(/C=N/Nc3cccc(Cl)n3)c2c1`, the growth in test [1] is 17.1%; in test [2], -0.856% (active); in test [3], 57.9%; in [4] it was 77.4%; in test [5] it was 59.8%; in [6], 91.4%. Moreover, the growth in test [7] was 5.42% (active); in [8], 17.4%; in test [9], 49.9%; in test [10], 22.2%.

As for `Cc1ccc(-c2nc(Nc3ccc(C)c(S(N)(=O)=O)c3)c3ccccc3n2)cc1`, the growth is 3.79% (active) in test [1]; 87% in test [2]; 45.9% in [3]; 94% in test [4]; 70.1% in test [5]; 125% in [6]. The growth in test [7] is 87.5%; in [8], 57%; in test [9] it was 102%; in [10], 60.3%.

On to `CCOc1ccc(Nc2nc3ccccc3nc2Nc2ccc(OCC)cc2)cc1`, for which the growth in [1] was 42.2%; in test [2] it was 18.5%; in test [3], 58.3%; in test [4], 107%; in [5] it was 52.7%; in [6], 108%. For the same compound, the growth in [7] was 55%; in [8], 22.5%; in test [9], 107%; in test [10], 65%.

In the case of `CC(C)(C)c1ccc(NCc2cn(-c3ccc(C(=O)O)cc3)nc2-c2ccc(C#N)cc2)cc1`, the growth is 5.39% (active) in test [1]; 14.6% in test [2]; 28.5% in test [3]; 32.6% in test [4]; 36.7% in [5]; 112% in test [6]. In addition, the growth is 36.5% in test [7], 19.7% in test [8], 37.4% in test [9] and 11.7% in [10].

Take `COc1ccc(-c2cc(C(=O)N=Nc3c(O)[nH]c4ccc(Br)cc34)c3ccccc3n2)cc1`: the growth in test [1] is 3.37% (active); in test [2], 38.7%; in test [3], 8.79% (active); in [4] it was 51.3%; in test [5], 51%; in test [6], 114%. Moreover, the growth in [7] is 12.3%; in test [8], 8.75% (active); in [9], 61.6%; in test [10] it was 43.2%.

Take `O=C(CNc1nc(-c2ccccc2)cs1)Nc1ccc([N+](=O)[O-])cc1`: the growth in test [1] is 10.8%; in test [2] it was 11.7%; in test [3], 17.7%; in [4] it was -39.6% (active); in [5], 18%; in [6] it was 53.9%. The growth was 16.6% in test [7], 13.1% in [8], 21.8% in test [9] and -20.4% (active) in test [10].

For the compound `Cc1cc(C)nc(NS(=O)(=O)c2ccc(N/C(N)=N/c3nccc(-c4ccccc4)n3)cc2)n1`, the growth in test [1] was 53.8%; in [2], 60.8%; in test [3] it was 77.7%; in test [4] it was 76.1%; in [5], 67.3%; in [6], 52.9%. For the same compound, the growth in test [7] is 38.9%; in test [8], 86.8%; in test [9] it was 48.1%; in test [10] it was 84.5%.

With `COc1ccc(OC)c(-c2cc(-c3c[nH]c4ccccc34)nc(N)c2C#N)c1`, the growth is 8.54% (active) in [1]; 6.3% (active) in test [2]; 6.52% (active) in test [3]; 15.1% in [4]; 22.9% in [5]; 34.3% in [6]. Moreover, the growth in test [7] was 15.9%; in test [8], -23.5% (active); in test [9], -16.5% (active); in test [10], -34.1% (active).

As to `N#Cc1c(NC(=O)c2ccc(C(O)(C(F)(F)F)C(F)(F)F)cc2)sc2c1CCC(=O)C2`, the growth in test [1] is -6.36% (active); in test [2], 6.42% (active); in test [3], -7.08% (active); in test [4], -60.8% (active); in test [5], -29.6% (active); in test [6], -38.9% (active). The growth in test [7] was -27.6% (active); in [8], -53.1% (active); in [9], -22% (active); in [10] it was -60.4% (active).

As for `CCOC(=O)CNC(=O)CN(Cc1ccccc1)C(=O)[C@@]1(C)CCC[C@]2(C)[C@H]3C[C@H]4C(C(C)C)=C[C@]3(CC[C@H]21)[C@@H]1C(=O)OC(=O)[C@@H]14`, the growth in test [1] was 4.44% (active); in test [2], 15.2%; in [3], 55.9%; in [4], 105%; in test [5] it was 62.2%; in test [6], 89.4%. Also, the growth in test [7] was 41.8%; in test [8], 44.1%; in [9], 60.3%; in test [10], 45.3%.

For the compound `CCOC(=O)c1sc(N/N=C(\C)c2ccc3c(c2)Nc2ccccc2S3)nc1C`, the growth in test [1] is 18.8%; in [2], 20.1%; in test [3] it was 38.7%; in test [4], 30.6%; in [5], 44.1%; in [6], 68.5%. The growth was 39.6% in test [7], 46.1% in test [8], 30.9% in [9] and 28.8% in test [10].

For `CCCn1c(=O)c2[nH]c(-c3ccc(OCc4nc5ccccc5[nH]4)cc3)nc2n(CCC)c1=O`, the growth in [1] is 39%; in test [2], 40%; in test [3], 27.6%; in [4] it was 92.2%; in test [5], 3.46% (active); in test [6], 40.3%. The growth in test [7] is 39.8%; in [8] it was 26.8%; in test [9], -17.8% (active); in test [10] it was 66.3%.

As to `CN1C(=O)/C(=C/c2nccs2)SC1=S`, the growth is 52.3% in [1]; 97.2% in [2]; 91.5% in test [3]; 95.6% in test [4]; 84.1% in test [5]; 105% in test [6]. For the same compound, the growth was 63.8% in test [7], 114% in test [8], 86.5% in [9] and 93.5% in test [10].

Consider `COc1ccc2[nH]c(=O)c(CSc3cccc(N)c3)cc2c1`, for which the growth in [1] was 39.1%; in test [2] it was 44.8%; in test [3] it was 59.2%; in [4] it was 91.6%; in test [5] it was 49.8%; in test [6], 94.5%. For the same compound, the growth is 74.1% in test [7], 66.9% in test [8], 95% in [9] and 73% in test [10].

For `Cc1ccc2nc3c(nc2c1)c1cc(I)ccc1n3CCN(C)C`, the growth in test [1] was 10.8%; in test [2] it was 22%; in test [3] it was 23.6%; in test [4], 31.9%; in [5] it was 27.2%; in test [6] it was 39%. Also, the growth is 13.9% in test [7], 40.8% in test [8], 23.9% in test [9] and 12.5% in [10].

Turning to `O=S(=O)(Nc1ncccn1)c1ccc(-n2c(-c3ccccc3)nc(-c3ccccc3)c2-c2ccccc2)cc1`, the growth in test [1] is 81.8%; in test [2], 71.1%; in [3] it was 97.4%; in test [4], 104%; in test [5] it was 94.1%; in test [6] it was 101%. For the same compound, the growth in test [7] is 103%; in test [8] it was 113%; in test [9], 81%; in [10] it was 95.3%.

On to `C=CCn1c(SCC(=O)Nc2ccc(C(=O)/C=C/c3ccccc3)cc2)nnc1-c1c[nH]c2ccccc12`, for which the growth in test [1] is 31.4%; in [2] it was 2.87% (active); in test [3], 64.7%; in test [4], 102%; in test [5] it was 61.9%; in test [6], 86.8%. Besides, the growth in test [7] was 42%; in test [8] it was 41.4%; in test [9], 70.5%; in test [10], 85.4%.

`O=C(CNc1nc(-c2ccccc2)cs1)Nc1cccc([N+](=O)[O-])c1`: the growth is 2.8% (active) in [1]; -18% (active) in test [2]; -11.1% (active) in test [3]; -92.8% (active) in test [4]; -45.7% (active) in [5]; -22% (active) in test [6]. Also, the growth in test [7] was -47.4% (active); in test [8], -44.6% (active); in [9] it was -19.2% (active); in test [10] it was -61.4% (active).

For `COc1cc2c(cc1OC)/C(=C\c1sc(Nc3ccc(O)cc3)nc1O)C(C(=O)O)=N2`, the growth was 17% in [1]; 16.1% in test [2]; 22.8% in [3]; 34.6% in test [4]; 54% in test [5]; 47.3% in test [6]. Also, the growth in test [7] is 34.3%; in test [8] it was 3.64% (active); in [9], 31%; in test [10], 85.4%.

Regarding `O=C(CSc1nnc(-c2c[nH]c3ccccc23)n1-c1ccccc1)Nc1ccc(C(=O)/C=C/c2ccccc2Cl)cc1`, the growth in test [1] is 71.6%; in test [2], 40.3%; in test [3] it was 61.7%; in test [4], 101%; in test [5], 79.1%; in [6], 95.2%. Besides, the growth is 95.1% in test [7], 80.6% in test [8], 86.4% in test [9] and 92.4% in [10].

For `O=C(CNc1nc(-c2ccccc2)cs1)Nc1ccc(Cl)cc1`, the growth is -18.7% (active) in test [1]; 2.96% (active) in test [2]; -28.8% (active) in test [3]; -95.4% (active) in test [4]; -33.8% (active) in test [5]; -82.9% (active) in [6]. In addition, the growth in test [7] was -78.6% (active); in test [8], -36.6% (active); in test [9], -3.04% (active); in test [10] it was -30.3% (active).

For the compound `CCCn1c(=O)c2[nH]c(-c3ccc(OCc4nc5ccc(C)cc5[nH]4)cc3)nc2n(CCC)c1=O`, the growth in [1] was 11.6%; in [2], 29.3%; in test [3], 17.3%; in test [4], 40.6%; in [5] it was 0.252% (active); in test [6], 4.62% (active). Further, the growth in test [7] was 37%; in test [8], 18.2%; in [9] it was -12.4% (active); in test [10], 31.7%.

(Values after PubChem BioAssay (NCI).)
